# A number with no mark means an inactive call. For some assays here: Entries with a potency or affinity are not part of this list. Active and inactive are the calls of the source. Unless noted, the rule behind the calls is not given here.
# What was measured:
# [1] = antimalarial activity against Dd2 strain (AID 2302;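 active = growth inhibition above 50% at the single 2 µM test dose, taken to imply half-maximal potency below 2 µM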;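 note: 0% = DMSO untreated growth and 100% = chloroquine plus artemisinin killed control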); conditions: P. falciparum Dd2 in RBCs, LDH growth readout, 72 h; at 2 µM; stronger effect = higher value
# [2] = HepG2 cytotoxicity, primary screen, cytotoxicity control for P. falciparum antimalarial project, cell-based, ATP luminescence (AID 2303;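 active = inhibition above 50%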;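 note: 0% = DMSO wells and 100% = digitonin-killed cells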); conditions: HepG2 viability, 24-48 h, at 10 µM, stronger effect = higher value
# [3] = molecular target: L-lactate dehydrogenase (Plasmodium falciparum (isolate CDC / Honduras)) (UniProt Q27743); assay: PfLDH activity inhibition – cell lysate, 3D7 strain, counter-screen for P. falciparum growth inhibition project (AID 2304);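 note: 0% = vehicle and 100% = reference inhibitor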; conditions: P. falciparum 3D7 crude extract, LDH APAD/NBT absorbance; at 2 µM; stronger effect = higher value
# [4] = inhibition of 3D7 malaria parasite growth – strain 3D7 (AID 2306);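 note: 0% = DMSO wells and 100% = chloroquine plus artemisinin control wells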; conditions: P. falciparum 3D7 erythrocytic growth, LDH absorbance, 72 h; at 2 µM; stronger effect = higher value
# [5] = molecular target: Calcium-dependent protein kinase 1 (Plasmodium falciparum (isolate 3D7)) (UniProt P62344); assay: PfCDPK1 kinase inhibitors, biochemical, TCAMS library (AID 1159585; cut-off not given, nearly all actives have IC50 up to about 0.98 µM;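 note: inhibitors leave more ATP so luminescence rises with inhibition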); conditions: recombinant PfCDPK1, Kinase-Glo ATP depletion luminescence
# [6] = molecular target: Plasmodium falciparum protein kinase 6 (PK6, PF3D7_1337100) (UniProt Q8IDW1); assay: PfPK6 kinase inhibitors, biochemical, TCAMS library (AID 1159586); conditions: recombinant PfPK6, Kinase-Glo ATP depletion luminescence
# [7] = molecular target: Protein kinase 7 (PK7), Plasmodium falciparum 3D7 (PF3D7_0213400) (UniProt Q7YTF7); assay: inhibition of Plasmodium PK7 catalytic activity – biochemical, TCAMS antimalarial set, Kinase-Glo luminescence (AID 1159587); conditions: recombinant PfPK7, Kinase-Glo ATP depletion luminescence
# [8] = molecular target: Calcium-dependent protein kinase 4 (Plasmodium falciparum (isolate 3D7)) (UniProt Q8IBS5); assay: PfCDPK4 kinase inhibitors, biochemical, TCAMS library (AID 1159588; cut-off not given, nearly all actives have IC50 up to about 0.91 µM); conditions: recombinant PfCDPK4, Kinase-Glo ATP depletion luminescence
# Sequence of Calcium-dependent protein kinase 4 (Plasmodium falciparum (isolate 3D7)) (Q8IBS5 whole entry, looked up): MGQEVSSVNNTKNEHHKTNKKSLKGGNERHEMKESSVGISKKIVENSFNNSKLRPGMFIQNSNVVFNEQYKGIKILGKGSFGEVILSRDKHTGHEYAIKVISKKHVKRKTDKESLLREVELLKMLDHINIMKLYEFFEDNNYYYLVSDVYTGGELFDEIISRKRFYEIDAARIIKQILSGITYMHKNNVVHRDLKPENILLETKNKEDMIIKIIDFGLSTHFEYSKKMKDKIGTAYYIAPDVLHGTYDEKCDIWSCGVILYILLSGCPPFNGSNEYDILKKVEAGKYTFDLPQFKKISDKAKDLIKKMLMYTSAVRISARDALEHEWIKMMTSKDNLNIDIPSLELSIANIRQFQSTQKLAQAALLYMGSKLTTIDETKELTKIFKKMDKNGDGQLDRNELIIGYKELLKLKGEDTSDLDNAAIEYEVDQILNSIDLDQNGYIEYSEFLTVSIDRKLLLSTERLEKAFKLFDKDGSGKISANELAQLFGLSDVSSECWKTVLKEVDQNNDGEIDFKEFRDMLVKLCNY
# Sequence of Calcium-dependent protein kinase 1 (Plasmodium falciparum (isolate 3D7)) (P62344 whole entry, looked up): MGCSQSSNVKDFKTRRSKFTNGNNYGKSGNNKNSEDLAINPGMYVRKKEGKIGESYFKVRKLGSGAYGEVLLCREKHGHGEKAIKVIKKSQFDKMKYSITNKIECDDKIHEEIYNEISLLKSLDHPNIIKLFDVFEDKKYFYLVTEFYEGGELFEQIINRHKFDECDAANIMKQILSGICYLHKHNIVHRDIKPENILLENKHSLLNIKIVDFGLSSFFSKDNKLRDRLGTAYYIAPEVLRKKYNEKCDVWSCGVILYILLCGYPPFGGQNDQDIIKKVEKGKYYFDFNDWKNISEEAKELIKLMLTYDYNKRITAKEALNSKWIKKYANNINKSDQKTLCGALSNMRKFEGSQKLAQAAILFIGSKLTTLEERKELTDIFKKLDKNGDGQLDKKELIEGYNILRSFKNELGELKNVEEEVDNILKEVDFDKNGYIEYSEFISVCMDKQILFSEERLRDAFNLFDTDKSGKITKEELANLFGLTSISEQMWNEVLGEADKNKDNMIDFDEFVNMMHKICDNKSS
# Sequence of L-lactate dehydrogenase (Plasmodium falciparum (isolate CDC / Honduras)) (Q27743 whole entry, looked up): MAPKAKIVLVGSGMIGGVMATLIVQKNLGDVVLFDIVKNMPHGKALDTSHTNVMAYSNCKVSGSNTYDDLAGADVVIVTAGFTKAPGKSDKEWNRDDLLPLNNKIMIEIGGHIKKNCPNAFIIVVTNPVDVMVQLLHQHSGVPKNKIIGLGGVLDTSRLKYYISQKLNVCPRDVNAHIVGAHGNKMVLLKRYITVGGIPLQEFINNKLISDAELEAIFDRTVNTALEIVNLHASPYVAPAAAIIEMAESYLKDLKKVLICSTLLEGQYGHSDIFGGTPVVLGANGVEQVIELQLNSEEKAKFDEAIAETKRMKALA
# Sequence of Plasmodium falciparum protein kinase 6 (PK6, PF3D7_1337100) (Q8IDW1 1-305): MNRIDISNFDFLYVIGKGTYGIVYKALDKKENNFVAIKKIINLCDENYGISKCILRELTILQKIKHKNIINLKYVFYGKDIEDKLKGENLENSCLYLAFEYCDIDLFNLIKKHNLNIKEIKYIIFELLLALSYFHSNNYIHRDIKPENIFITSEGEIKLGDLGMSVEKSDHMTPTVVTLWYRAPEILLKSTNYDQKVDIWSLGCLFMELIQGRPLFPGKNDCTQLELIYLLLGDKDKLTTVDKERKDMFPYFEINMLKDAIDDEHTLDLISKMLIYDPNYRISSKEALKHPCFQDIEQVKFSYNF
# Sequence of Protein kinase 7 (PK7), Plasmodium falciparum 3D7 (PF3D7_0213400) (Q7YTF7 1-343): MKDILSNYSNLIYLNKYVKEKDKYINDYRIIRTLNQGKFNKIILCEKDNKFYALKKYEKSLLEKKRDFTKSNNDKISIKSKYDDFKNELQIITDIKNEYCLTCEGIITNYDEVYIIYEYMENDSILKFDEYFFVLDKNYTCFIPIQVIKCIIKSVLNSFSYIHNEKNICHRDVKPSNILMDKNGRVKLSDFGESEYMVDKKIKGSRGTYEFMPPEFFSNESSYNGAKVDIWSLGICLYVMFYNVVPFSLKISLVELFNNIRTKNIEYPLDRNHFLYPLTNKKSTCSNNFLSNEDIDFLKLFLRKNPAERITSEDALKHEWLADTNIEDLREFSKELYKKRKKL
Structure (SMILES),growth inhibition [1],inhibition [2],inhibition [3] [%],growth inhibition [4],outcome [5],outcome [6],outcome [7],outcome [8]
O=C(O)C1CC(=O)N(c2ccc(Cl)cc2)C1 (stereo not given),33%,51% (active),6,97% (active),inactive,inactive,inactive,inactive
COc1ccc(C2CCN(CCCCNC(=O)c3ccc(NC(=O)c4ccc(Cl)cc4)cc3)CC2)c(C)c1,35%,22%,2,98% (active),inactive,inactive,inactive,inactive
Cc1nc2nc(N)nc(N)c2c(C)c1Cc1ccc(Cl)cc1,22%,62% (active),0,94% (active),inactive,inactive,inactive,inactive
Cc1cc(NC(=O)c2cc(S(=O)(=O)N3CCCCC3)ccc2C)no1,29%,-7%,-7,95% (active),inactive,inactive,inactive,inactive
COc1cc(C2CCCCC2)c(OC)cc1CC1c2cc(O)c(Cl)cc2CCN1C (stereo not given),100% (active),12%,4,100% (active),inactive,inactive,inactive,inactive
CCCN(CCC)CCCN(CCCN(CCC)CCC)c1cc(C)nc(Nc2ccc3cc(Br)ccc3c2)n1,99% (active),99% (active),1,98% (active),inactive,inactive,inactive,inactive
N=C(N)c1ccc(C(=O)Nc2cccc(C(=N)N)c2)cc1,82% (active),13%,-2,88% (active),inactive,inactive,inactive,inactive
COc1cc2c(cc1OC)CN(CCCCc1ccc(NC(=O)c3cc(Cl)cc(Cl)c3)cc1)CC2,4%,21%,-3,95% (active),inactive,inactive,inactive,inactive
O=C(Cc1cnc[nH]1)Nc1cccc(-c2ccc(-c3nc4ccc(F)cc4[nH]3)cc2)c1,84% (active),4%,-7,100% (active),inactive,inactive,inactive,inactive
O=C(Nc1cccc(CN2CCCN(Cc3ccc4c(c3)OCO4)CC2)c1)c1ccc(-c2ccccc2)cc1,19%,48%,-10,90% (active),inactive,inactive,inactive,inactive
COc1ccc(Br)cc1/C=C/C(=O)Nc1ccc(C2CCCN(C)C2)cc1 (stereo not given),35%,18%,-2,100% (active),inactive,inactive,inactive,inactive
CC1(C)N=C(N)N=C(N)N1OCC1COc2ccccc2O1 (stereo not given),66% (active),56% (active),-1,96% (active),inactive,inactive,inactive,inactive
O=C(Nc1cccc(CN2CCCN(Cc3cccc(O)c3)CC2)c1)c1ccc2ccccc2c1,42%,21%,-4,97% (active),inactive,inactive,inactive,inactive
COc1ccc2nc3cc(Cl)ccc3c(NCCCCN3CCNCC3)c2c1,75% (active),29%,-5,102% (active),inactive,inactive,inactive,inactive
O=C(/C=C/c1ccc(Cl)c(Cl)c1)NCCCCCN1CCCN(C(=S)Nc2ccc(Cl)cc2)CC1,10%,7%,-3,86% (active),inactive,inactive,inactive,inactive
Cc1cccc2[nH]c(-c3ccc(-c4cccc(CNCc5cccc(N)c5)c4)s3)nc12,85% (active),15%,-4,102% (active),inactive,inactive,inactive,inactive
CC(C)CCNCc1c(O)ccc2ccccc12,51% (active),9%,2,95% (active),inactive,inactive,inactive,inactive
CN(c1ccc(NC(=O)c2ccc(F)cc2)cc1)C1CCN(Cc2cccc(F)c2)C1 (stereo not given),74% (active),3%,-2,81% (active),inactive,inactive,inactive,inactive
CN(c1ccc(NC(=O)c2cccc(F)c2)cc1)C1CCCN(Cc2cccc(O)c2)C1 (stereo not given),2%,13%,-3,85% (active),inactive,inactive,inactive,inactive
COc1ccc(NC(=O)CCNc2cc(C)nc(NCc3ccccc3C)n2)cc1,61% (active),7%,-1,94% (active),inactive,inactive,inactive,inactive

Structure (SMILES),growth inhibition [1],inhibition [2],inhibition [3] [%],growth inhibition [4],outcome [5],outcome [6],outcome [7],outcome [8]
N=C(N)c1ccc(NC(=O)c2cc(Sc3ccc(O)c(C(=O)Nc4ccc(C(=N)N)cc4)c3)ccc2O)cc1,87% (active),11%,2,93% (active),inactive,inactive,inactive,inactive
CCCCCC(=O)N1CCOC(CCN2CCc3c(c4ccccc4n3C)C2)(c2ccc(Cl)c(Cl)c2)C1 (stereo not given),80% (active),24%,1,95% (active),inactive,inactive,inactive,inactive
COc1cc(F)c2ncc(Cl)c(C(O)CN3CCC(NC(=O)c4ccc5c(c4)NC(=O)CS5)CC3)c2c1 (stereo not given),68% (active),15%,1,98% (active),inactive,inactive,inactive,inactive
O=c1cc(NCCCNCc2cccc(C(F)(F)F)c2Cl)[nH]c2ccccc12,24%,0%,-2,94% (active),inactive,inactive,inactive,inactive
N#Cc1cccc(-c2cnc(N)c(-c3nc4ccc(S(N)(=O)=O)cc4[nH]3)c2)c1,99% (active),16%,-5,100% (active),inactive,inactive,inactive,inactive
Cc1cc(NCc2ccccc2)nc(NCc2ccccc2)n1,18%,21%,5,91% (active),inactive,inactive,inactive,inactive
Cc1c(C(=O)N2CCc3cc4nccc(N5CCN6CCC[C@H]6C5)c4cc32)cnn1-c1ccc(C#N)cc1,27%,0%,-3,90% (active),inactive,inactive,inactive,inactive
COc1ccc(CNC2CCN(C)CC2)cc1-c1ccc(S(=O)(=O)NCc2ccccc2)c(C)c1,98% (active),81% (active),3,100% (active),inactive,inactive,inactive,inactive
C[C@@H]1CC[C@H](NC(=O)[C@H](CC2CCCC2)NC(=O)N2CCNCC2)C(=O)CN1S(=O)(=O)c1ccccn1,19%,5%,-2,84% (active),inactive,inactive,inactive,inactive
Cc1cccc(CNc2nc(C)cc(NCCC(=O)NCc3cccc(F)c3)n2)c1,13%,23%,-1,84% (active),inactive,inactive,inactive,inactive
Oc1ccc(CCNc2nc(NCCCOc3cc(CN4CCCCC4)ccc3F)nc(N3CCNCC3)n2)cc1,-3%,30%,-1,101% (active),inactive,inactive,inactive,inactive
N=C(N)c1cc(Br)cc(NC(=O)Nc2cc(Br)cc(C(=N)N)c2)c1,76% (active),0%,-4,93% (active),inactive,inactive,inactive,inactive
CCOc1ccc(-c2noc(-c3c[nH]c4ccccc4c3=O)n2)cc1,93% (active),-7%,-3,99% (active),inactive,inactive,inactive,inactive
CCCC(C)NC(=O)c1cnn(-c2ccc(C(C)(C)C)cc2)c1OCc1ccc(Br)cc1 (stereo not given),64% (active),17%,0,84% (active),inactive,inactive,inactive,inactive
O=C(Nc1ccccc1)N1CCC(CN2CCOC(c3ccccc3)(c3ccccc3)C2)CC1,98% (active),10%,2,96% (active),inactive,inactive,inactive,inactive
CCOC(=O)C1CCN(CCCNC(=O)/C(=C/C=C/c2cc3cc(Cl)c(Cl)cc3[nH]2)OC)CC1,78% (active),23%,-6,87% (active),inactive,inactive,inactive,inactive
Cc1cc(Cl)c(S(=O)(=O)N2CCc3ccccc32)cc1OCC(=O)NC1CCCCC1,93% (active),28%,-3,101% (active),inactive,inactive,inactive,inactive
CCOc1ccc2nc(C)cc(NN=Cc3ccccc3[N+](=O)[O-])c2c1,99% (active),91% (active),-5,101% (active),inactive,inactive,inactive,inactive
Cc1cccc2[nH]c(-c3ccc(-c4cccc(NC(=O)Nc5ccccc5)c4)cc3)nc12,14%,18%,9,101% (active),inactive,inactive,inactive,inactive
c1cc2c3c(cccc3c1)NC(CCCCCCCCC1=Nc3cccc4cccc(c34)N1)=N2,6%,14%,0,93% (active),inactive,inactive,inactive,inactive

# Source: PubChem BioAssay
